The record followed here is PubChem BioAssay (NCI).

About 83,000 compounds went through this panel and 20% of them were active in at least one assay; those are over-represented in the sample as a whole.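 Results are percent growth after 48 hours of single-concentration exposure. 100 means growth as in untreated cells, lower positive values show inhibition; negative values down to -100 show cell death.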 Values without a mark were called inactive. The source made the active and inactive calls. Rule for the calls: active = growth percent below 10; inactive = the rest.

The subject of this experiment is HL-60(TB) leukemia. As to the kind of experiment: NCI-60 one-dose screen, 48 h (100 = growth as untreated, 0 = no growth, -100 = all killed). Conditions: 10 µM unless noted.
In the case of `CC(=O)c1ccc(Nc2nc(SCCC(C)C)nc(-c3ccc(F)cc3)c2C#N)cc1`, the growth is 91.8%.

As for `C=C1CC[C@@H]2[C@]3(C)COC(c4cn(-c5ccccc5)nc4-c4ccccc4)O[C@@H]3CC[C@@]2(C)[C@@H]1C/C=C1/C(=O)OC[C@H]1O` (stereo not given in full), the growth was -33.7% (active). Under `CC(=O)c1cc(C(=O)c2ccc3c(c2)NC(=O)CO3)n2ccc3ccccc3c12` stands 94.7%; under `COc1sc(/C=N/NC(=O)c2[nH]c3ccc(Br)cc3c2-c2ccccc2)cc1Cl`, -42.8% (active); under `COc1c2c(c(Br)c3c1C(CCc1ccccc1)N(C)CC3)OCO2` (stereo not given), 14.1%. To `CC1CCCCN1CCCNC(=O)N/C(N)=N/c1nc2ccccc2s1` (stereo not given) belongs 19.5%; to `COc1cc(/C=C/C(=O)c2cnn(-c3cc(=O)[nH]c4ccc(Br)cc34)c2C)cc(OC)c1OC`, -19.6% (active); to `C=CCSc1nnc(-c2c(C)nc3sccn23)o1`, 119%. To `COc1ccc(-c2nc3cc(C)ccc3n2CC(=O)N=Nc2c(O)[nH]c3ccc(Cl)cc23)cc1` belongs 41.1%; to `O=C(NO)c1ccc(CN2CCN(c3nc(-c4ccccc4)c4ccccc4n3)CC2)cc1`, 7.7% (active); to `CCCn1c(=O)c2[nH]c(-c3ccc(OCc4nc5ccccc5[nH]4)cc3)nc2n(CCC)c1=O`, 85.3%. As for `CCCCNC(=S)Nc1ccc(OCc2nc3ccccc3[nH]2)cc1`, the growth was 31.7%. Take `Cc1cc2nc3c4ccccc4n(CC4=NCCN4)c3nc2cc1C`: the growth was -55.6% (active). To `NS(=O)(=O)c1ccc(Nc2nc(N/N=C/c3cc(Br)c(O)c(Br)c3)nc(Nc3ccccc3)n2)cc1` belongs 47.3%; to `CN(C)c1ccc(/C=C/C(=O)c2ccc(NC(=O)CN3C(=O)NC(C)(c4ccccc4)C3=O)cc2)cc1` (stereo not given), 47.5%.

For `CN1CCN(c2ccc3c4c(cccc24)C(=O)N(c2cccc(-c4nn(-c5ccccc5)cc4-c4nc5ccccc5s4)c2)C3=O)CC1`, the growth was 102%. Under `NC(=O)c1ccc(-c2ccc3ncnc(N4CCc5cc(F)c(Cl)cc54)c3c2)cn1` stands 64.9%; under `Cn1cc(-c2cc(N)n3nc(-c4cn(C)c5ncccc45)cc3n2)c2cccnc21`, 39.2%. To `S=C(Nc1ccccc1)Nc1ccc(OCc2nc3ccccc3[nH]2)cc1` belongs 20.2%; to `COc1ccc(C2c3sc4ccc(C)cc4c3Oc3nc[nH]c(=O)c32)cc1` (stereo not given), 85.2%; to `CN1CCCN(Cc2ccc(C(=O)Nc3cccc(Nc4ccc5cc(O)ccc5n4)c3)cc2C(F)(F)F)CC1`, 73.7%.

Take `Cc1ccc(Cl)cc1NC(=O)N/C(N)=N/c1nc2ccccc2s1`: the growth is -44.9% (active).

In the case of `c1n[nH]cc1-c1nc2ccc3cn[nH]c3c2c2c1CCCC2`, the growth was 94.4%. Consider `N#Cc1c(-c2cccc(Cl)c2Cl)cc(-c2ccc3ccccc3c2)[nH]c1=O`, for which the growth was 83.8%. On to `O=C(c1ccc(Cl)cc1)C1[C@H](c2ccccc2Cl)[C@@H](c2ccccc2)NC12C(=O)Nc1ccccc12` (stereo not given in full), for which the growth was -35.1% (active). Under `O=C(COc1ccc(NC(=O)Nc2ccc(Cl)c(Cl)c2)cc1)N=Nc1c(O)[nH]c2ccc(Cl)cc12` stands -23% (active). With `CNc1nc2ccccc2n2c(-c3ccc(O)c(O)c3)cnc12`, the growth is -19.6% (active).

For the molecule `COc1cc(/C=C/C(=O)c2ccc(C)cc2)ccc1Oc1nc(Nc2ccc(F)cc2)nc(N(C)C)n1`, the growth was 41.7%. Under `CN(C)c1ccc(/C=C/c2nc3ccccc3c(=O)n2CC(=O)Nc2ccccc2)cc1` stands 91.8%; under `Cc1ccc(C2CC(c3ccc(S(=O)(=O)NCCNc4nc(Nc5ccc(F)cc5)nc(N(C)C)n4)cc3)=Nc3c(N)nc(N)nc3N2)cc1` (stereo not given), -10.4% (active); under `CC(C)Sc1nc(NCCc2c[nH]c3ccccc23)c(C#N)c(-c2ccc(F)cc2)n1`, 27%.

Regarding `Clc1cccc(N/N=C/c2c[nH]c3ccccc23)n1`, the growth is 13.8%. To `O=c1[nH]c2ccccc2cc1CSc1cccc(Nc2nccc(-c3ccc4ccccc4c3)n2)c1` belongs 93.5%; to `O=C(c1ccc(O)cc1)C1[C@H](c2ccc(Cl)cc2)[C@@H](c2ccccc2)NC12C(=O)Nc1ccccc12` (stereo not given in full), -33.3% (active). Turning to `COc1ccc2nc(Cl)c(-c3cc(-c4ccccc4)nc(N)n3)cc2c1`, the growth is -37.5% (active). To `O=c1oc2ccc(Br)cc2cc1C1=CSc2nc3sc4c(c3c(=O)n2N=C1)CCCC4` belongs 45.4%; to `O=C(CSc1nnc(-c2c[nH]c3ccccc23)n1-c1ccccc1)Nc1ccc(C(=O)/C=C/c2ccc(Br)cc2)cc1`, 83.2%. Under `Nc1nn2c(-c3cc4ccccc4oc3=O)ccnc2c1N=Nc1ccccc1` stands 108%; under `Cn1cc(/C=N/Nc2ccnc3cc(Cl)ccc23)c2ccccc21`, -60.3% (active). With `O=C(CSc1nnc(-c2ccc(-c3nc4ccc(Cl)cc4[nH]3)cc2)o1)Nc1ccccc1`, the growth was 42.1%.
